The record followed here is PubChem BioAssay (NCATS).

The structures appear in SMILES notation. Inconclusive results are not listed. Activity calls are given as the source filed them. The call rests on the fitted dose curve; in most records, active means well fitted cell-killing curve with a large enough effect; inconclusive means small, poorly fitted or top-dose-only effect; inactive means no such curve, though single readings can be large or run the other way.
Potency means the concentration at half of the fitted maximal effect.

The assay can be described thus: qHTS of pediatric cancer cell lines to identify multiple opportunities for drug repurposing: Confirmatory screen for SK-N-MC cells (AID 1347111).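 Further: cells exposed to compound for 48 h before the readout; nearly all actives have a fitted effect of over 70% in size.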 As to conditions: SK-N-MC cell viability; series mostly up to 45.9 µM. The text has this: Drug repurposing or repositioning has been offered as a strategy for drug development in oncology programs. This approach has special potential for childhood cancers and other rare or orphan diseases, where the expected return on new drug development has been a disincentive to pharmaceuticals.
In this project we exploit the poly-pharmacology of drugs to discover new indications via phenotypic screening of a panel of 19 well-characterized cell lines derived from solid tumors seen in children and adolescents. The goal is to identify approved drugs with previously unrecognized anticancer properties that has the potential to reveal new mechanisms and biological processes involved in carcinogenesis or drug resistance. We employed a titration-based paradigm (quantitative high-throughput screening or qHTS), where all compounds were tested at multiple concentrations for their effect on cell viability. Concentration-response curves (CRCs) were derived directly from the primary screen, and both potency and efficacy values were used to identify compounds with robust bioactivity profiles. We screened the NIH Chemical Genomics Center (NCGC) Pharmaceutical Collection (NPC) and Mechanism Interrogation Plate (MIPE) small molecule collections of approved and investigational compounds against these cell lines; and measured metabolically active cells after 48 hours of compound treatment as a proxy for cell viability.
Assay Submitter: Nathalia J. Martinez, National Center for Advancing Translational Sciences, National Institutes of Health, Rockville, MD, USA; email: natalia.martinez@nih.gov
[1] Shen, M et al. Quantitative high-throughput phenotypic screening of pediatric cancer cell lines identifies multiple opportunities for drug repurposing. Oncotarget 2017 Dec 19;9(4):4758-4772. PMID 29435139.
The cells were obtained from University of North Carolina (UNC), Pediatric Preclinical Testing Program (PPT), and Coriell Institute (CI).
qHTS cell viability assay:
Cells were assayed in growth media at a density of 500-1,000 cells/well. Five microliters of cells were dispensed into 1,536-well, white, solid-bottom, TC-treated plates (Greiner Bio One) using a multidrop dispenser and incubated at 37 degrees C, 5% CO2, under a humidified atmosphere for 5 hours. Twenty-three nanoliters of compounds and controls (neutral control DMSO or positive control bortezomib at final concentration of 2.3 µM) were subsequently transferred by Kalypsys pintool. For primary screens, the MIPE collection was tested at 11-point dilutions (final concentrations range from 0.78 nM to 46 µM) and the NPC collection at 8-point dilutions (final concentrations range from 0.59nM to 46 µM). Compounds tested in follow-up screens were assayed at 11-point dilutions. Cells were incubated for 48 hours, followed by addition of 3 uL of CellTiter-Glo (Promega). After a 15 min incubation at room temperature, samples were analyzed for luminescence intensity using a ViewLux High-throughput CCD imager equipped with clear filters.
With `Cc1ccccc1-n1c(Cn2ncc3c(N)ncnc32)nc2cccc(C)c2c1=O`, the Potency is 1.04 µM (active).
The same measure for `CC[C@@H]1[C@@H](C)O[C@@](O)([C@@H](C)[C@H](O)[C@H](C)[C@H]2OC(=O)C=CC=C[C@@H](C)[C@@H]([C@@H](C)[C@@H](O)[C@H](C)[C@@]3(O)C[C@H](O[C@H]4C[C@H](O)[C@H](O)[C@H](C)O4)[C@H](CC)[C@@H](C)O3)OC(=O)C=CC=C[C@@H]2C)C[C@H]1O[C@H]1C[C@H](O)[C@H](O)[C@H](C)O1`: “inactive”.
Consider `CC(=O)[O][Hg][c]1ccccc1`, for which the Potency was 0.827 µM (active).
As for `CC(C)N[C@@H]1CCn2c(=O)[nH]c3cccc(c32)[C@@H]1O`, the Potency is 18.5 µM (active).
The same measure for `O=C(N[C@H]1CN2CCC1CC2)c1ccc(Cl)cc1`: 1.17 µM (active); for `CC[C@@]1(O)C(=O)OCc2c1cc1n(c2=O)Cc2cc3ccccc3nc2-1`: 0.0293 µM (active); for `C[C@H]1CCCC=CC2C[C@H](O)C[C@@H]2[C@H](O)C=CC(=O)O1` (some centres undefined): 0.104 µM (active).
On to `O=C(Nc1ccncc1)C(=O)c1cn(Cc2ccc(Cl)cc2)c2ccccc12`, for which the Potency is 0.329 µM (active).
With `CC(=Cc1csc(C)n1)[C@@H]1C[C@H]2O[C@]2(C)CCC[C@H](C)[C@@H](O)[C@@H](C)C(=O)C(C)(C)[C@@H](O)CC(=O)O1`, the Potency is 0.0059 µM (active).
Next, `Cc1[nH]nc2ccc(-c3cncc(OC[C@@H](N)Cc4c[nH]c5ccccc45)c3)cc12`: 1.47 µM (active); `CC=C(C)C(=O)O[C@H]1C(C)=C2[C@@H]3OC(=O)[C@@](C)(O)[C@@]3(O)[C@@H](OC(=O)CCC)C[C@](C)(OC(C)=O)[C@@H]2[C@@H]1OC(=O)CCCCCCC`: “inactive”.
The same measure for `COc1ccc2c(c1)CN(C)CC2c1ccc(Cl)c(Cl)c1` (centres undefined): 6.57 µM (active); for `COc1cc2cc(c1Cl)N(C)C(=O)C[C@H](OC(=O)C(C)C)[C@]1(C)O[C@H]1[C@H](C)[C@@H]1C[C@@](O)(NC(=O)O1)[C@H](OC)C=CC=C(C)C2`: 0.0013 µM (active).
Next, `C=CCON=C(C[C@H]1O[C@@H]2O[C@]3(C)CC[C@@H]4[C@H](C)CC[C@@H]([C@H]1C)[C@@]24OO3)[C@H]1O[C@@H]2O[C@]3(C)CC[C@H]4[C@H](C)CC[C@@H]([C@@H]1C)[C@@]24OO3`: 0.147 µM (active).
For the compound `O=C(O)CCCOc1ccc(Cl)cc1Cl`, the Potency was 43.4 µM (active).
The same measure for `CC[C@H]1C=CC=CC[C@@H](C)[C@H](O)[C@@](C)(O)C(=O)[C@@H](C)[C@H](O)[C@@H](C)C(=O)[C@@H](C)[C@H](O)[C@@H](C)C=CC(=O)O[C@@H]2[C@@H](C)[C@H](CC1)O[C@]1(CC[C@H](C)[C@H](C[C@@H](C)O)O1)[C@H]2C`: 0.233 µM (active).
For `O=c1[nH]c2ccc(Cl)cc2c(N[C@@H]2CN3CCC2CC3)c1-c1nc2ccccc2[nH]1`, the Potency was 0.293 µM (active).
Next, `CCCCCC[C@H]1C(=O)O[C@H](C)[C@H](NC(=O)c2cccc(NC=O)c2O)C(=O)O[C@@H](C)[C@@H]1OC(=O)CC(C)C`: 0.0465 µM (active); `Cc1ccccc1-n1c(Cn2cnc3c(N)ncnc32)nc2cccc(C)c2c1=O`: “inactive”.
The same measure for `CC(C)(O)C=CC(=O)[C@](C)(O)[C@H]1[C@H](O)C[C@]2(C)[C@@H]3CC=C4[C@@H](C=C(O)C(=O)C4(C)C)[C@]3(C)C(=O)C[C@@]12C`: 0.147 µM (active); for `CC(C)(C)C(O)C(Oc1ccc(Cl)cc1)n1cncn1` (centres undefined): “inactive”; for `O=[N+]([O-])c1c(Cl)c(Cl)cc(Cl)c1Cl`: 38 µM (active).
As for `C[C@@H]1CC[C@@]2(OC1)O[C@H]1C[C@H]3[C@@H]4CC=C5C[C@@H](O[C@@H]6O[C@H](CO)[C@@H](O[C@@H]7O[C@@H](C)[C@H](O)[C@@H](O)[C@@H]7O)[C@H](O)[C@@H]6O[C@@H]6O[C@@H](C)[C@H](O)[C@@H](O)[C@@H]6O)CC[C@]5(C)[C@@H]4CC[C@]3(C)[C@@H]1[C@H]2C`, the Potency is 2.33 µM (active).
With `CC1=C(O)C(=O)C=C2C1=CC=C1[C@@]2(C)CC[C@@]2(C)[C@@H]3C[C@](C)(C(=O)O)CC[C@]3(C)CC[C@]12C`, the Potency is 1.17 µM (active).
Regarding `CC(=Cc1csc(C)n1)[C@@H]1C[C@H]2O[C@@H]2CCC[C@H](C)[C@@H](O)[C@@H](C)C(=O)C(C)(C)[C@@H](O)CC(=O)O1`, the Potency was 0.0208 µM (active).
Consider `CC=C(C)C(=O)N[C@@H](c1ccccc1)[C@@H](O)C(=O)O[C@H]1C[C@@]2(O)[C@@H](OC(=O)c3ccccc3)[C@@H]3[C@]4(OC(C)=O)CO[C@@H]4C[C@H](O)[C@@]3(C)C(=O)[C@H](OC(C)=O)C(=C1C)C2(C)C`, for which the Potency is 0.0369 µM (active).
For `Cc1c(C(=O)Nc2cccc(C(F)(F)F)c2)cc(-c2ccccc2)n1CCCN1CCOCC1`, the Potency is 26.9 µM (active).
Turning to `CC(C)[C@]12O[C@@H]1[C@@H]1O[C@]13[C@]1(O[C@H]1C[C@@H]1C4=C(CC[C@@]13C)C(=O)OC4)[C@H]2O`, the Potency is 0.0465 µM (active).
The same measure for `C[C@@H]1O[C@@H](O[C@@H]2C=C3CC[C@@H]4[C@@H](CC[C@]5(C)[C@H](c6ccc(=O)oc6)CC[C@@]45O)[C@@]3(C)CC2)[C@H](O)[C@H](O)[C@H]1O`: 0.0329 µM (active).
